From the supplement of paper PMC10646978
± gives the standard deviation.

Assays:
Settings in all cases: modulator concentration 10 µM
[1] = test system: RAW-Dual (murine macrophage reporter line); experiment: NF-kB reporter (SEAP) activity fold change vs agonist alone; higher = enhanced NF-kB activity
Procedure, shortened: (§1)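 RAW-Dual murine macrophage reporter cells were plated at 50 000 per well in 384-well plates, pin-transferred compound to 10 μM final, and pre-incubated for 1 hour at 37 °C before a PRR agonist was added and the cells incubated overnight. NF-κB activity was read from supernatant SEAP with QUANTI-Blue at 620 nm absorbance, and IRF activity from Lucia luciferase with QUANTI-Luc by luminescence. Each signal was expressed as fold change by dividing by the mean agonist-only control on the same plate. Two replicate plates were averaged, with errors obtained by propagation.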

[2] = test system: RAW-Dual (murine macrophage reporter line); experiment: IRF reporter (Lucia luciferase) activity fold change vs agonist alone; higher = enhanced IRF activity
Procedure, shortened: as §1

[3] = test system: RAW-Dual (murine macrophage reporter line); experiment: viability score (confluency relative to resting cells, overnight) (fraction); higher = more viable, active = viable (0.7 or more)
Procedure, shortened: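 RAW-Dual macrophages in 384-well plates were treated overnight with compound at 10 μM final. IncuCyte imaging recorded confluency, and IncuCyte software built two confluency masks across every imaged well. The viability score expresses confluency relative to resting cells and was judged against a cutoff, which a compound met only if both masks exceeded 70% of resting cells.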

[4] = agonist: CpG ODN 1826 0.5 ug/mL

| Structure (SMILES) | NF-kB reporter [1, 4] | NF-kB reporter ([1]; agonist: LPS 0.1 ug/mL) | NF-kB reporter ([1]; agonist: MPLA […]) | IRF reporter ([2]; agonist: 3'3'-cGAMP 10 ug/mL) | IRF reporter ([2]; agonist: LPS 0.1 ug/mL) | IRF reporter ([2]; agonist: MPLA […]) | viability score [3] |
| --- | --- | --- | --- | --- | --- | --- | --- |
| CC(C)(Oc1ccc(Cl)cc1)C(=O)Nc1cnoc1 | 1.05 ± 0.097 | 1.09 ± 0.082 | 1.08 ± 0.098 | 0.982 ± 0.037 | 1.03 ± 0.063 | 1.04 ± 0.17 | 0.979 (active) |
| CC(=O)N1CCN=C1SCc1cccc(C(F)(F)F)c1 | 0.767 ± 0.06 | 0.698 ± 0.059 | 0.896 ± 0.029 | 0.572 ± 0.035 | 0.912 ± 0.068 | 0.88 ± 0.08 | 0.99 (active) |
| CCOc1ccccc1OCCCCOc1ccc(Cl)c(C)c1 | 0.947 ± 0.11 | 1.12 ± 0.081 | 1.07 ± 0.084 | 0.937 ± 0.1 | 1.03 ± 0.16 | 1.15 ± 0.35 | 1 (active) |
| CC(C)NCC(O)COc1ccccc1C(C)(C)C.Cl (centres undefined) | 0.857 ± 0.063 | 1.02 ± 0.098 | 1.15 ± 0.03 | 0.796 ± 0.029 | 1.02 ± 0.084 | 0.952 ± 0.17 | 0.922 (active) |
| CCN(CC)CCOC(=O)C(c1ccccc1)C1CCCCC1.Cl (centres undefined) | 1.04 ± 0.08 | 0.861 ± 0.076 | 0.878 ± 0.082 | 1.07 ± 0.033 | 1.31 ± 0.13 | 1.52 ± 0.18 | 0.948 (active) |
| O=C(CCC1CCCCC1)Nc1ccc(Br)cc1 | 1.02 ± 0.068 | 0.98 ± 0.074 | 1.07 ± 0.029 | 0.591 ± 0.029 | 0.922 ± 0.048 | 0.976 ± 0.096 | 0.986 (active) |
| O=C(NCCCCNC(=O)c1cncc(Br)c1)c1cncc(Br)c1 | 0.947 ± 0.053 | 0.973 ± 0.095 | 0.907 ± 0.075 | 0.946 ± 0.038 | 1.37 ± 0.093 | 1.16 ± 0.24 | 0.991 (active) |
| CN1CCN(C2=Nc3ccccc3Oc3ccc(Cl)cc32)CC1.O=C(O)CCC(=O)O | 0.411 ± 0.052 | 0.796 ± 0.081 | 1.07 ± 0.1 | 0.548 ± 0.12 | 0.722 ± 0.13 | 0.672 ± 0.15 | 0.92 (active) |
| Cc1cc(O)c2c(c1)C(=O)c1cccc(O)c1C2=O | 0.969 ± 0.08 | 1.08 ± 0.1 | 1.1 ± 0.024 | 0.894 ± 0.08 | 0.973 ± 0.1 | 0.953 ± 0.11 | 0.986 (active) |
| COc1ccc(S(=O)(=O)NC(C)C)c2ccccc12 | 0.904 ± 0.09 | 0.942 ± 0.084 | 1.06 ± 0.06 | 0.999 ± 0.074 | 1.01 ± 0.13 | 1.08 ± 0.39 | 0.951 (active) |
| CCN(CC)c1ccc(C=NNC(=O)c2ccncc2)cc1 | 1.16 ± 0.11 | 0.926 ± 0.12 | 1.05 ± 0.06 | 0.676 ± 0.12 | 0.948 ± 0.058 | 1.11 ± 0.076 | 0.991 (active) |
| Nc1ncnc2c1ncn2[C@@H]1O[C@H](CO)[C@@H](O)[C@@H]1O | 1.15 ± 0.095 | 0.941 ± 0.047 | 1.02 ± 0.053 | 0.953 ± 0.067 | 0.983 ± 0.077 | 1.02 ± 0.12 | 0.991 (active) |
| CCOC(=O)c1ccc(N)cc1.Cl | 0.872 ± 0.12 | 1.03 ± 0.12 | 0.997 ± 0.056 | 0.819 ± 0.036 | 1.25 ± 0.1 | 0.977 ± 0.13 | 0.996 (active) |
| COc1ccc(CNCc2ccc3ccccc3c2)cc1OC | 0.722 ± 0.064 | 1 ± 0.07 | 0.943 ± 0.05 | 0.784 ± 0.035 | 1.04 ± 0.059 | 0.961 ± 0.2 | 0.999 (active) |
| O=C(CN1CCCCC1)NN=Cc1ccccc1OCc1ccccc1 | 0.948 ± 0.08 | 1.01 ± 0.1 | 0.927 ± 0.04 | 0.99 ± 0.1 | 1.02 ± 0.082 | 1.14 ± 0.18 | 0.995 (active) |
| COc1ccc(C2Nc3ccccc3-c3nnc(SCc4ccc(C)cc4)nc3O2)cc1C (centres undefined) | 0.964 ± 0.079 | 1.07 ± 0.086 | 0.919 ± 0.04 | 0.961 ± 0.13 | 0.992 ± 0.041 | 1.06 ± 0.15 | 1 (active) |
| Cc1nc(N(C)C)nc(C)c1NC(=O)CC(C)C | 0.95 ± 0.066 | 0.92 ± 0.075 | 0.837 ± 0.089 | 1.1 ± 0.055 | 0.967 ± 0.1 | 0.897 ± 0.39 | 1.01 (active) |
| O=C(Nc1ccc([N+](=O)[O-])cc1)Nc1ccc(Cl)cn1 | 0.838 ± 0.065 | 0.942 ± 0.074 | 0.986 ± 0.14 | 0.893 ± 0.041 | 1.39 ± 0.1 | 1.61 ± 0.14 | 1 (active) |
| O=C(c1ccc(OC(F)(F)F)cc1)N1CCC(Oc2cnccn2)CC1 | 1.05 ± 0.42 | 1.23 ± 0.061 | 1.04 ± 0.066 | 0.902 ± 0.03 | 1.19 ± 0.13 | 1.28 ± 0.13 | 0.996 (active) |
| CC/C(=C(\c1ccccc1)c1ccc(OCCN(C)C)cc1)c1ccccc1.O=C(O)CC(O)(CC(=O)O)C(=O)O | 0.808 ± 0.064 | 0.859 ± 0.053 | 1.09 ± 0.11 | 0.963 ± 0.048 | 1.32 ± 0.076 | 1.38 ± 0.12 | 1.02 (active) |
| OCCSCCc1ccncc1 | 1.03 ± 0.083 | 1.05 ± 0.086 | 1.01 ± 0.047 | 1.02 ± 0.23 | 0.995 ± 0.07 | 1.02 ± 0.17 | 1 (active) |
| N=C(N)NCCN1CCCCCCC1.O=S(=O)(O)O | 1.25 ± 0.3 | 1.11 ± 0.088 | 1.24 ± 0.26 | 0.929 ± 0.032 | 1.27 ± 0.14 | 1.24 ± 0.12 | 0.993 (active) |
| NC(=O)CC[C@H](N)C(=O)O | 0.931 ± 0.076 | 0.998 ± 0.096 | 0.982 ± 0.023 | 0.949 ± 0.082 | 0.998 ± 0.039 | 1.04 ± 0.11 | 1.01 (active) |
| COC(=O)C1=C(C)NC(C)=C(C(=O)OCCN2CCN(C(c3ccccc3)c3ccccc3)CC2)C1c1cccc([N+](=O)[O-])c1.Cl.Cl (centres undefined) | 0.241 ± 0.082 | 0.588 ± 0.22 | 0.799 ± 0.051 | 0.132 ± 0.008 | 0.888 ± 0.27 | 1.32 ± 0.18 | 0.975 (active) |
| CCCCc1oc2ccccc2c1C(=O)c1cc(I)c(OCCN(CC)CC)c(I)c1.Cl | 0.471 ± 0.038 | 0.988 ± 0.12 | 1.83 ± 0.34 | 0.55 ± 0.033 | 1.6 ± 0.12 | 1.77 ± 0.15 | 1 (active) |
| Cc1c(Cl)cccc1NC(=O)C(Cl)=Cc1ccccc1 | 0.757 ± 0.082 | 0.929 ± 0.11 | 1.07 ± 0.095 | 0.799 ± 0.04 | 1.13 ± 0.068 | 1.25 ± 0.11 | 1.01 (active) |
| CCOc1cc(CC(=O)N[C@@H](CC(C)C)c2ccccc2N2CCCCC2)ccc1C(=O)O | 1.24 ± 0.23 | 1.11 ± 0.23 | 0.956 ± 0.055 | 0.897 ± 0.039 | 1.22 ± 0.32 | 1.26 ± 0.18 | 0.683 (inactive) |
